Molecules are shown by their SMILES. In all, about 360,000 compounds went through this assay and about 16,000 (4.4%) were called active. Where a call stands in place of a potency, no number is given. Another 9% or so got no clear call; they are omitted. The call rests on the fitted dose curve; in most records, active means well fitted inhibition curve with a large enough effect; inconclusive means small, poorly fitted or top-dose-only effect; inactive means no such curve, though single readings can be large or run the other way. Many of the other results were omitted from the sample, so actives are more common in it than they were.
Potency means the concentration at half of the fitted maximal effect.

This test deals with Bromodomain adjacent to zinc finger domain protein 2B (Homo sapiens) (UniProt Q9UIF8). The experiment in a line: qHTS Assay for Inhibitors of BAZ2B. Further: nearly all actives have a fitted effect of over 60% in size. The note with it: AlphaScreen BAZ2B-H3K14Ac peptide displacement; series mostly up to 114 µM. The method, boiled down: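 AlphaScreen displacement: compounds (up to 110uM) incubated 30 min at room temperature with a preformed 50 nM BAZ2B/50 nM biotinylated H3K14Ac peptide complex in PBS pH 7.4 with Tween-20. Donor and acceptor beads at 10 ug/mL final added, 20 min light-protected before reading.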
Chain of Bromodomain adjacent to zinc finger domain protein 2B (Homo sapiens) (Q9UIF8 whole entry, looked up, the tested form may be a part): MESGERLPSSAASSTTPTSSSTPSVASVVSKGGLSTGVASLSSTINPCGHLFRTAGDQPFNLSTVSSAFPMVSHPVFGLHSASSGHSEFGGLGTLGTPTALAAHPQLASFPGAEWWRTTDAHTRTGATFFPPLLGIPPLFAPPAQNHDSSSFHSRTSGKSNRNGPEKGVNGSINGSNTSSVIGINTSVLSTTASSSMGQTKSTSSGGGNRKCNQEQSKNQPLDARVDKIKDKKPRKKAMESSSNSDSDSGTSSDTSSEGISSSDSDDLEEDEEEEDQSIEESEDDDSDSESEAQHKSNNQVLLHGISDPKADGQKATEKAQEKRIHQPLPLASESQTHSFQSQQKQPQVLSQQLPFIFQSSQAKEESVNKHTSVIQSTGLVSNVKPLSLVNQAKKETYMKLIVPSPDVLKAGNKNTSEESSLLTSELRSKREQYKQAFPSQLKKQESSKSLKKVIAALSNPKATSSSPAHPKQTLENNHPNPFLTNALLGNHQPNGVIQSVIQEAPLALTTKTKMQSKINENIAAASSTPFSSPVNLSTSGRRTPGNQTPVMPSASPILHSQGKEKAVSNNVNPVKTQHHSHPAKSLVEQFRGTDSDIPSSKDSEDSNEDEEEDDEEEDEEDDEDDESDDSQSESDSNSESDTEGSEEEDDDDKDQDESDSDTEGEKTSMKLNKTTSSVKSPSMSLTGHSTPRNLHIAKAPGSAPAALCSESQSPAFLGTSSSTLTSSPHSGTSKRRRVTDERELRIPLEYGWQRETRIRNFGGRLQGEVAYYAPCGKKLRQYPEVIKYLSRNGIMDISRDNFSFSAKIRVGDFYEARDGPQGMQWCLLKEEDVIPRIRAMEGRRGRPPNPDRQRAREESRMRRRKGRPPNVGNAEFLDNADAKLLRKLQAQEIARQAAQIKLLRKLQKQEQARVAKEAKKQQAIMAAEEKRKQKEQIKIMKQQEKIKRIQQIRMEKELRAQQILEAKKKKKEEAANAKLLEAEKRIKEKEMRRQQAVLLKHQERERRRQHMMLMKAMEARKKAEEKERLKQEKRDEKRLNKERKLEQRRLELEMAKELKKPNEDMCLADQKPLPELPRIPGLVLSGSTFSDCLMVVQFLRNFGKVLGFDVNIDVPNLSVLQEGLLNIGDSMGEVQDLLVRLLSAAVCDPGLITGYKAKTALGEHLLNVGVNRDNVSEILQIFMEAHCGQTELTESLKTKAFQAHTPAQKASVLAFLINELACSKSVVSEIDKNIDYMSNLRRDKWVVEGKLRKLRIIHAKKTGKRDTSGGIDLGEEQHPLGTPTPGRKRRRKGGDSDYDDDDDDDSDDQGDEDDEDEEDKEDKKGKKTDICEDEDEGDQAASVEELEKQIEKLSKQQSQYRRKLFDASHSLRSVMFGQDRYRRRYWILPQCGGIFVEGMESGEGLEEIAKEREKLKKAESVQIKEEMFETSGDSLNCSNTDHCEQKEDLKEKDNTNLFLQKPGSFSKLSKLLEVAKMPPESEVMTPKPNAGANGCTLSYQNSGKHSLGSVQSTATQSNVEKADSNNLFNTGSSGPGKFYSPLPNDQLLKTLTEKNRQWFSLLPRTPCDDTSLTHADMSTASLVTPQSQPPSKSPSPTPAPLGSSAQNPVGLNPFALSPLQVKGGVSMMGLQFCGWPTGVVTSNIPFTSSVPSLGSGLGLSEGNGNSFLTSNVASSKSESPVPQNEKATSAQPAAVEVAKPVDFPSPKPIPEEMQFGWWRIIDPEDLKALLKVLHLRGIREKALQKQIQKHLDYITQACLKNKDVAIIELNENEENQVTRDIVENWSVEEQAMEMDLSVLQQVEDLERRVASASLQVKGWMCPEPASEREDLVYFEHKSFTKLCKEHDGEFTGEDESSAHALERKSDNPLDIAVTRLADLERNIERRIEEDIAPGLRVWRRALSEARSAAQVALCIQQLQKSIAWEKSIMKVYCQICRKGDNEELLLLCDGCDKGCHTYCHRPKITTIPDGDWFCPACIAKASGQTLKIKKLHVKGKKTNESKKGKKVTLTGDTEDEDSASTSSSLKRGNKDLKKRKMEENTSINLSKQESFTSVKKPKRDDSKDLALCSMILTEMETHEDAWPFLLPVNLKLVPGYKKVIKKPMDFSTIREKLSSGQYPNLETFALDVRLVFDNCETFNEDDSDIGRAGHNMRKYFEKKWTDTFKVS
As for `COc1ccc(-c2nnc3n2CCCCC3)cc1`, the Potency result was “inactive”.
The result for `CCCCCn1c(CCNC(=O)c2ccc(F)cc2)nc2ccccc21` reads “inactive”; that for `CCOc1cccc(-c2nn3c(-c4ccccn4)nnc3s2)c1`, 50.1 µM (active); that for `COc1cccc(CC(=O)Nc2ccc(-c3csc(C)n3)cc2)c1`, “inactive”.
Consider `CCCS(=O)(=O)c1c(Nc2ccccc2C)sc(C(=O)c2ccccc2)c1N`, for which the Potency result is “inactive”.
As to `Cc1ccc(CN2C(=O)N/C(=C/c3cc(C)n(-c4ccccn4)c3C)C2=O)cc1`, the Potency entry was “inactive”.
With `COCCNc1ncnc2c1c(-c1ccccc1)cn2-c1ccc(C)c(Cl)c1` the entry was “inactive”; with `CC(=O)Nc1ccc(S(=O)(=O)Oc2ccc(/C=N/N=C3/NC(=O)C(CC(=O)O)S3)cc2)cc1` (stereo not given), 50.1 µM (active); with `COc1ccccc1-c1noc(CSc2nnc(-c3ccccc3)n2-c2ccc(C)c(C)c2)n1`, “inactive”.
As to `CC(C)c1ccc(Cn2c(COc3ccccc3)nc3ccccc32)cc1`, the Potency result is “inactive”.
Take `CC(C)CNC(=O)C(=O)Nc1ccc(N(C)C)cc1`: the Potency result was “inactive”.
The result for `COCCCNCC(=O)Nc1sc(C)c(C)c1C(=O)OC` reads 50.1 µM (active); that for `CCOc1ccc(CNC(=O)C2CCCN(S(=O)(=O)N(CC)c3ccc(OCC)cc3)C2)cc1` (stereo not given), “inactive”; that for `O=C(CN1CCN(c2ccc(F)cc2)CC1)Nc1ccccc1`, “inactive”.
The result for `CC(=O)c1cc(C#N)c(SCC(=O)C(C)(C)C)nc1C` reads “inactive”.
`CCOc1ccc(OCC)c(NC(=O)c2cc(C)nc3c2c(C)nn3-c2cccc(Cl)c2C)c1`: the Potency entry was “inactive”.
The result for `COc1ccc(C)cc1NC(=O)CCc1c(C)nn(-c2ccc(N3CCOCC3)nn2)c1C` reads “inactive”; that for `Cc1cccc(C(=O)Nc2ccc(S(=O)(=O)N3CCCCC3c3cccnc3)cc2)c1` (stereo not given), “inactive”; that for `CCOc1ccc(CNC(=O)CCc2c(C)nn(-c3ccc(N4CCCCC4)nn3)c2C)cc1`, “inactive”.
The result for `CN(C)c1ccnc2sc3c(=O)n(Cc4ccccc4)cnc3c12` reads “inactive”; that for `CCOC(=O)c1c(NC(=O)CSc2nnc(Cc3csc(N)n3)n2C)sc(C)c1C`, 12.6 µM (active).
Consider `O=C(CSc1nnc(COc2ccc(Cl)cc2)n1Cc1ccco1)N1CCNC1=O`, for which the Potency result is “inactive”.
With `Cc1ccc(-c2ccnc3[nH]n(-c4ccccc4)c(=O)c23)cc1` the entry was “inactive”; with `COCCNC(=O)c1ccc2c(c1)N(Cc1cccc(Cl)c1)C(=O)c1ccccc1S2(=O)=O`, “inactive”; with `CCCn1ccc2c(OCC(=O)NCc3ccc(F)cc3)cccc2c1=O`, “inactive”.
With `Cc1nc2ccccc2nc1N/N=C/c1ccc(O)cc1O` the figure was 25.1 µM (active); with `Fc1ccc(-c2nn(-c3ccccc3Cl)c3c2cnc2ccccc23)cc1`, “inactive”; with `Cc1cc(C)cc(-n2ccnc2SCC(=O)Nc2nc3ccccc3s2)c1`, “inactive”.
With `O=[N+]([O-])c1ccc(N2CCN(CC(O)COc3ccccc3)CC2)cc1` (stereo not given) the entry was “inactive”; with `O=C(NNc1c2ccccc2nc2ccccc12)c1cc2ccccc2cc1O`, 8.91 µM (active); with `CCOCCCn1c(SCC(=O)Nc2ccc(CC)cc2)nc2ccccc2c1=O`, “inactive”.
`CN(C)C(=O)c1nc2ccc(Cl)cn2c1CN1CCN(c2ncccn2)CC1`: the Potency entry is “inactive”.
With `COc1ccc(-c2nc3sc(CCNC(=O)C(C)(C)C)c(C)n3n2)cc1` the entry was “inactive”; with `CCOC(=O)c1ccc(NC(=O)CCn2cnnn2)cc1`, “inactive”; with `COc1ccc(/C=C/c2noc(-c3ccccc3O)n2)cc1OC`, “inactive”.
The result for `O=[N+]([O-])c1cc(Br)c(O)c(/C=N/Nc2nc3ccccc3s2)c1` reads 35.5 µM (active); that for `CCN1C(=O)c2ccccc2Sc2ccc(NC(=O)Cc3ccc(OC)cc3)cc21`, “inactive”; that for `O=C(C1CC1)N1CCc2cc(Br)cc(S(=O)(=O)N3CCN(c4ccccc4F)CC3)c21`, “inactive”.
With `CN(C)CCOCCOc1ccc(Cl)c2ccccc12` the figure was 50.1 µM (active).
As for `O=C(CN1CCSCC1)N/N=C/c1ccc(F)cc1`, the Potency is 50.1 µM (active).
The result for `COc1ccc2c(c1OC)C(=O)N(c1ccc(O)cc1)C2` reads “inactive”; that for `Cn1c(Nc2ccccc2)cc(=O)n(C)c1=O`, “inactive”; that for `CCCn1c2ccccc2c2cnn(CC(=O)NCCCOC(C)C)c(=O)c21`, “inactive”.
Consider `Cc1cccc(C)c1NC(=O)CSc1ccc([N+](=O)[O-])cn1`, for which the Potency entry is “inactive”.
As for `CCOc1ccc(NC(=O)c2ncoc2-c2ccco2)cc1`, the Potency result was “inactive”.
The result for `O/N=C1\CC2(Cc3nonc31)OCCO2` reads “inactive”.
The result for `CCOc1ccc2nc(N3CCC(C(=O)Nc4cc(C)ccc4C)CC3)sc2c1` reads “inactive”; that for `CCOc1ccc(-c2nonc2NC(=O)c2oc3ccc(C)cc3c2C)cc1OCC`, “inactive”; that for `O=C1CCCC(O)=C1N=Nc1ccc(S(=O)(=O)N2CCOCC2)cc1`, 79.4 µM (active).
With `COc1ccc(Cl)cc1NC(=O)CCn1c(=O)c2cccn2c2ccccc21` the entry was “inactive”; with `N#Cc1ccc(Oc2cc(C(F)(F)F)nc(-c3ccccn3)n2)cc1`, “inactive”.
On to `Fc1ccc(-c2ccc(CNCc3ccccn3)o2)cc1Cl`, for which the Potency is 31.6 µM (active).
With `COc1ccc(/C=C/C(=O)N2CCCC2)cc1OC` the entry was “inactive”; with `COc1cc([N+](=O)[O-])ccc1NC(=S)N1CCN(c2ccccn2)CC1`, “inactive”.
The result for `Cc1oc2ccc(O)c(CN3CCC(C)CC3)c2c1C(=O)Nc1ccccc1` reads “inactive”.
With `CC(C)c1ccc(NC(=O)c2ccc(Cn3nc(N4CCN(c5ccccc5)CC4)ccc3=O)o2)cc1` the figure was 39.8 µM (active).
Take `Nc1ccc(C(=O)Nc2ccccc2N)cc1`: the Potency result is “inactive”.
As for `CCCOc1cccc(C(=O)Nc2cccc(NC(=O)c3ccc(C(C)(C)C)cc3)c2)c1`, the Potency result was “inactive”.
The result for `O=C(Nc1nnc(C2CC(=O)N(c3ccc(Cl)cc3)C2)s1)c1ccco1` (stereo not given) reads “inactive”.
With `O=C(NCCc1csc(-c2ccc(C(F)(F)F)cc2)n1)C(=O)Nc1ccc(F)c(Cl)c1` the entry was “inactive”; with `COc1ccc2ccccc2c1/C=N/NC(=O)c1cc(C)[nH]n1`, “inactive”.
With `CCc1nnc(NS(=O)(=O)c2ccc(NC(=S)NC(=O)c3cccs3)cc2)s1` the entry was “inactive”; with `CC(=O)c1c(C)[nH]c(=S)c(C#N)c1-c1ccc(F)cc1`, 79.4 µM (active); with `CCOC(=O)c1cc2cc3ccccc3cc2oc1=O`, “inactive”.
As for `Cc1c(-c2nsc(NC(=O)c3cccc(Cl)c3)n2)nnn1-c1ccccc1C(F)(F)F`, the Potency result is “inactive”.

The values are drawn from PubChem BioAssay AID504333 (National Center for Advancing Translational Sciences (NCATS), 2011).
